In PubChem BioAssay (EPA / NIEHS):
Results filed as inconclusive are left out. Active and inactive are the calls of the source. The calls were made as follows, unless noted: active = hit-call score of the fitted dose curve at least 0.9, where 1 is the maximum; inactive = score below 0.9.

Key:
[1] = ATG_PBREM_CIS: Attagene CIS-FACTORIAL HepG2 Assay for human Phenobarbital-responsive Enhancer Module (PBREM) (AID 2282955); settings: HepG2 PBREM cis-reporter, Attagene multiplexed transcription; actives raise or lower the signal
In short: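 Endogenous transcription factors in human liver HepG2 cells drive a PBREM cis-element reporter, whose transcript level after 24 h treatment is quantified by RT-PCR with capillary electrophoresis; activity fitted in both directions against DMSO.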

[2] = biological target: Paired box protein Pax-6 (Homo sapiens) (UniProt P26367); test: ATG_Pax6_CIS: Attagene CIS-FACTORIAL HepG2 Assay for human Paired Box 6 (PAX6) (AID 2282956); settings: HepG2 CIS-FACTORIAL PAX6 reporter transcription, RNA readout; actives raise or lower the signal
Chain of Paired box protein Pax-6 (Homo sapiens) (P26367 whole entry, looked up): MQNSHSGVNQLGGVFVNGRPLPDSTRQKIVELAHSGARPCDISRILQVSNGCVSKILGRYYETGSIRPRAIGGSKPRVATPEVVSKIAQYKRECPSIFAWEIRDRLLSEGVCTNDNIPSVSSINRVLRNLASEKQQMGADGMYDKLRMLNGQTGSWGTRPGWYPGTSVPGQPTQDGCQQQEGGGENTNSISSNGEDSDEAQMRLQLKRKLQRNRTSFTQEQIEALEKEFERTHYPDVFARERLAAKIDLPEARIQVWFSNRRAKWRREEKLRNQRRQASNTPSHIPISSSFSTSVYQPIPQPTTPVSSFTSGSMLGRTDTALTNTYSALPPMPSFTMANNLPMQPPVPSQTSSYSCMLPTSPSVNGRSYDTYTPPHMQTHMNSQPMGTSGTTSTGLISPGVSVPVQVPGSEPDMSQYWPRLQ
In short: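 Fluorescent RT-PCR products separated by capillary electrophoresis report PAX6-linked promoter mRNA in HepG2 cells 24 h post-dose. Curves fitted bidirectionally, DMSO as negative control.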

[3] = ATG_PXRE_CIS: Attagene CIS-FACTORIAL HepG2 Assay for human Pregnane X Receptor Element (PXRE) (AID 2282957); settings: HepG2 Attagene CIS-FACTORIAL PXRE reporter, mRNA; actives raise or lower the signal
In short: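 Endogenous transcription factor activity in HepG2 was gauged through induction of reporter mRNA driven by a cis-regulating promoter element, sampled 24 h post-treatment. Activity was fitted in both directions against DMSO negative control.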

[4] = ATG_PPRE_CIS: Attagene CIS-FACTORIAL HepG2 Assay for human Peroxisome Proliferator-activated Response Element (PPRE) (AID 2282958); settings: HepG2 PPRE cis-element reporter, Attagene transcription factor profiling; actives raise or lower the signal
In short: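 HepG2, transient MRTU transfection (cis promoter elements, endogenous TFs). 24 h dosing. RNA → oligo(dT) RT → PCR → 6-FAM primer extension → HpaI digest → CE. Bidirectional fit vs DMSO.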

[5] = ATG_RORE_CIS: Attagene CIS-FACTORIAL HepG2 Assay for human RAR-related Orphan Receptor Element (RORE) (AID 2282959); settings: HepG2 Attagene cis-factorial RORE reporter, mRNA; actives raise or lower the signal
In short: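 Transient MRTU transfection of human HepG2 liver cells (FuGene 6); 24 h compound exposure; TriZol RNA, oligo(dT) RT, PCR, FAM labeling, HpaI cut, CE fragment analysis. DMSO = negative control/baseline.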

[6] = ATG_Sox_CIS: Attagene CIS-FACTORIAL HepG2 Assay for human SRY-box transcription factor (SOX) (AID 2282960); settings: HepG2 Attagene cis-factorial SOX reporter, mRNA; actives raise or lower the signal
In short: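 Endogenous factor activity in human liver HepG2 cells carrying transfected cis-regulated reporter units. RNA taken 24 h post-dose, reverse-transcribed, PCR-amplified and sized by capillary electrophoresis. Gain or loss of signal fitted relative to DMSO.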

[7] = biological target: Transcription factor Sp1 (Homo sapiens) (UniProt P08047); test: ATG_Sp1_CIS: Attagene CIS-FACTORIAL HepG2 Assay for human Specificity Protein 1 (Sp1) (AID 2282961); settings: HepG2 Sp1 cis-reporter transcription, actives raise or lower the signal
Chain of Transcription factor Sp1 (Homo sapiens) (P08047 whole entry, looked up): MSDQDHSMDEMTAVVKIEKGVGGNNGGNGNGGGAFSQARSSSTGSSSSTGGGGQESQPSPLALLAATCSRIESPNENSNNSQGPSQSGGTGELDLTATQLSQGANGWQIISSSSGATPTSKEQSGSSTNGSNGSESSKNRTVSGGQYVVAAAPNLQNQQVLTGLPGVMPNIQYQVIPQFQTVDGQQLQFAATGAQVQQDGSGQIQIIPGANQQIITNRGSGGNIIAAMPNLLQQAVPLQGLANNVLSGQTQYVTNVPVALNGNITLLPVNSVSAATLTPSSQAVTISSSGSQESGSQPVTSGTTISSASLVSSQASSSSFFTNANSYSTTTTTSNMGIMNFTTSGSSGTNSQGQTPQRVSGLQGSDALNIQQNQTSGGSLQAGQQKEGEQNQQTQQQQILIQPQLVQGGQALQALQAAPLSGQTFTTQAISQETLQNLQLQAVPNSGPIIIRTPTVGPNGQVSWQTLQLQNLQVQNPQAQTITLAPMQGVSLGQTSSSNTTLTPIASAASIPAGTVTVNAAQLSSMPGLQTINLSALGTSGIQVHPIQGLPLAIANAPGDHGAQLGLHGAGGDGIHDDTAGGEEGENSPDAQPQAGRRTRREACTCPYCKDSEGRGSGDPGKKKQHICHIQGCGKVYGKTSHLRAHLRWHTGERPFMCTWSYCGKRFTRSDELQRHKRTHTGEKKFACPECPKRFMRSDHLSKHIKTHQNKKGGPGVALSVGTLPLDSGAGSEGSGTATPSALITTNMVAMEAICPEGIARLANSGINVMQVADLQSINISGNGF
In short: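 Transient MRTU-transfected HepG2, 24 h compound exposure. Total RNA → oligo(dT) RT → PCR of reporter → 6-FAM primer extension → HpaI digest → CE. Endpoint fitted both directions vs DMSO.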

[8] = ATG_SREBP_CIS: Attagene CIS-FACTORIAL HepG2 Assay for human Sterol Regulatory Element Binding (SREBP) (AID 2282962); settings: HepG2 Attagene cis-factorial SREBP reporter, mRNA; actives raise or lower the signal
In short: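 Endogenous factor activity is measured in HepG2 through multiplexed reporter units under cis-element control. Following a 24 h incubation, reporter transcripts are reverse-transcribed, PCR-amplified and sized by capillary electrophoresis; activity is fitted in both directions relative to DMSO.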

[9] = biological target: Signal transducer and activator of transcription 3 (Homo sapiens) (UniProt P40763); test: ATG_STAT3_CIS: Attagene CIS-FACTORIAL HepG2 Assay for human Signal Transducer and Activator of Transcription 3 (STAT3) (AID 2282963); settings: HepG2, Attagene cis-factorial STAT3 reporter transcription; actives raise or lower the signal
Chain of Signal transducer and activator of transcription 3 (Homo sapiens) (P40763 whole entry, looked up, the tested form may be a part): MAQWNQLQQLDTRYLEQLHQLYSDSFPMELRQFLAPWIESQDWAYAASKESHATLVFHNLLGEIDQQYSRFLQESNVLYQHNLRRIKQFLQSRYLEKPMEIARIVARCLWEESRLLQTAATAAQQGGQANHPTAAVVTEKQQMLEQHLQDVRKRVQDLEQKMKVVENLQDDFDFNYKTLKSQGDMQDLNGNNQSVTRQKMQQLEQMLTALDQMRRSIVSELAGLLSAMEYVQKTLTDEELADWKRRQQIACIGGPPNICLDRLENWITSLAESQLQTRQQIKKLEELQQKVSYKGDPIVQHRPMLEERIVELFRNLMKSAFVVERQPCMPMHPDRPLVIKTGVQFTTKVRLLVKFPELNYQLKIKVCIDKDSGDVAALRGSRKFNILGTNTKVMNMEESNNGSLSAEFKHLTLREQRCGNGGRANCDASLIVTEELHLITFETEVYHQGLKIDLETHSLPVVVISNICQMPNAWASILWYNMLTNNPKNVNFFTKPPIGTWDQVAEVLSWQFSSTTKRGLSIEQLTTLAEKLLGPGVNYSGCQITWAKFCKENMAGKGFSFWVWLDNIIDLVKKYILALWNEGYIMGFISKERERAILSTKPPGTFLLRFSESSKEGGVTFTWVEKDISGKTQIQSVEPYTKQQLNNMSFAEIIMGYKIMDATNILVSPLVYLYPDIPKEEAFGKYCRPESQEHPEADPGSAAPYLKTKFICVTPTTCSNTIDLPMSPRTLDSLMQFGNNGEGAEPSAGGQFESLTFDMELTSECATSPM
In short: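 Fluorescence intensity of 6-FAM-labelled reporter fragments, separated by capillary electrophoresis after RT-PCR, gave the signal. Cells were HepG2 transfected with cis-element reporter units and treated 24 h; fitting was bidirectional relative to DMSO.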

[10] = ATG_TA_CIS: Attagene CIS-FACTORIAL HepG2 Assay for human TA Basal Promoter (AID 2282964); settings: HepG2 Attagene CIS-factorial TA basal promoter reporter; actives raise or lower the signal
In short: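 Fluorescence from labelled RT-PCR reporter fragments, separated by capillary electrophoresis, gives the signal. Cells: HepG2 transiently carrying multiple reporter units, 24 h chemical dosing. Gain or loss relative to DMSO.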

[11] = ATG_TCF_b_cat_CIS: Attagene CIS-FACTORIAL HepG2 Assay for human T-Cell-Factor with beta-catenin (TCF/b-cat) (AID 2282965); settings: HepG2 TCF/beta-catenin cis-reporter transcription, actives raise or lower the signal
In short: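 Cells of the HepG2 line carry transiently transfected reporter units whose promoters respond to endogenous factors. Twenty-four hours post-dosing, reporter mRNA induction is measured by fluorescent RT-PCR and capillary electrophoresis, with DMSO as baseline.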

[12] = ATG_TGFb_CIS: Attagene CIS-FACTORIAL HepG2 Assay for human Transforming Growth Factor (TGF) (AID 2282967); settings: HepG2 Attagene CIS TGFb reporter, mRNA transcription; actives raise or lower the signal
In short: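 Bidirectional fitting relative to DMSO gave the endpoint. Underlying data: reporter mRNA from HepG2 cells carrying transiently transfected cis-regulated reporter constructs, harvested 24 h after dosing and analyzed by RT-PCR and capillary electrophoresis.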

[13] = ATG_VDRE_CIS: Attagene CIS-FACTORIAL HepG2 Assay for human Vitamin D Receptor Element (VDRE) (AID 2282968); settings: HepG2 VDRE cis-reporter transcription, actives raise or lower the signal
In short: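 Compounds were applied for 24 h to HepG2 cells transfected with promoter-regulated reporter units. Total RNA was reverse-transcribed, and reporter amplicons were fluorescently labelled and sized by capillary electrophoresis.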

[14] = biological target: Estrogen receptor (Homo sapiens) (UniProt P03372); test: ATG_ERa_TRANS: Attagene TRANS-FACTORIAL HepG2 Assay for human Estrogen Receptor alpha (ERa) (AID 2282970; active = hit-call score of the fitted dose curve at least 0.9, where 1 is the maximum); settings: HepG2 Attagene TRANS ERa GAL4 reporter, mRNA
Chain of Estrogen receptor (Homo sapiens) (P03372 whole entry, looked up, the tested form may be a part): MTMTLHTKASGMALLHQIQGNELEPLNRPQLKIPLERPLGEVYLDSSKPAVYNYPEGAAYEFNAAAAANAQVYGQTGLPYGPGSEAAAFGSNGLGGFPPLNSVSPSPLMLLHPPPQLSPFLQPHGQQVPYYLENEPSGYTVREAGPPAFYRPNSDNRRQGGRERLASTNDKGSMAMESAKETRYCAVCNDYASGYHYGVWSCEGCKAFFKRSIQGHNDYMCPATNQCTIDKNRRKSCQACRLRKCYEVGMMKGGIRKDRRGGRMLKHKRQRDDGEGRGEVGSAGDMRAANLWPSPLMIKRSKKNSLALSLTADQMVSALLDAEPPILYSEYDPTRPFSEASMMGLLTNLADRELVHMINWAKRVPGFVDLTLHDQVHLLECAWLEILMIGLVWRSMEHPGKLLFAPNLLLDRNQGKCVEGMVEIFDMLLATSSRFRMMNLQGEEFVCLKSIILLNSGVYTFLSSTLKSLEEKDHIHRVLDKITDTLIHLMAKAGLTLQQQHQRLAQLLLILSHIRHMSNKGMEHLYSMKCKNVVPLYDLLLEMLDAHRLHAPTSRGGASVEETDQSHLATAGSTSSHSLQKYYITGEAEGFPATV
In short: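 Transfected HepG2 cells carrying GAL4-UAS-driven reporter units were dosed for 24 hours. Total RNA was reverse-transcribed, reporter sequences PCR-amplified, FAM-labelled, HpaI-digested and resolved by capillary electrophoresis. Increases over DMSO control defined activity.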

[15] = biological target: Steroid hormone receptor ERR1 (Homo sapiens) (UniProt P11474); test: ATG_ERRa_TRANS: Attagene TRANS-FACTORIAL HepG2 Assay for human Estrogen-Related Receptor alpha (ERRa) (AID 2282971; active = hit-call score of the fitted dose curve at least 0.9, where 1 is the maximum); settings: HepG2 Attagene TRANS reporter, ERRa transactivation
Chain of Steroid hormone receptor ERR1 (Homo sapiens) (P11474 whole entry, looked up, the tested form may be a part): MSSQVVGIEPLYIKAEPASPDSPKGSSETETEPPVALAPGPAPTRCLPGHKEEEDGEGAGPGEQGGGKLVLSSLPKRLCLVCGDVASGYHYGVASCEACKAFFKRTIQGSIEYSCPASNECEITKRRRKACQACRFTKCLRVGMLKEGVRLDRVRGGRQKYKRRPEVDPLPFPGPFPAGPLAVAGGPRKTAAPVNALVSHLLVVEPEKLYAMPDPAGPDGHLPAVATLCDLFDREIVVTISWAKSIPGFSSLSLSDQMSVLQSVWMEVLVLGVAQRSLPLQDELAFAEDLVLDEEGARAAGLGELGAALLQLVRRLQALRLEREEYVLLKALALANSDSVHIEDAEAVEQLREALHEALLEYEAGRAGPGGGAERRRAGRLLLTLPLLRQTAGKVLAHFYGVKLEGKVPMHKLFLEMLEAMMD
In short: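 HepG2 cells were transiently transfected with multiple GAL4-UAS reporter units, then dosed with compound for 24 h. Total RNA was reverse-transcribed, reporter cDNA PCR-amplified and fluorescently labelled, and fragments resolved by capillary electrophoresis; induction was compared with DMSO.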

[16] = biological target: X-box-binding protein 1 (Homo sapiens) (UniProt P17861); test: ATG_Xbp1_CIS: Attagene CIS-FACTORIAL HepG2 Assay for human X-box Binding Protein 1 (XBP1) (AID 2282972); settings: HepG2 XBP1 cis-element reporter, Attagene multiplex; actives raise or lower the signal
Chain of X-box-binding protein 1 (Homo sapiens) (P17861 whole entry, looked up): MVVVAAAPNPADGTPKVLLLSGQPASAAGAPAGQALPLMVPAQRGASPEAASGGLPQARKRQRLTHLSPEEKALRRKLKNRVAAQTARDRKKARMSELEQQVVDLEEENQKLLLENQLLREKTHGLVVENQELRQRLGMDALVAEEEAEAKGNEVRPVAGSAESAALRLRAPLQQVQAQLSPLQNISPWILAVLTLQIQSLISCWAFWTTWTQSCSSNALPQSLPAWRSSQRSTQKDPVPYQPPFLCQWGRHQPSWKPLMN
In short: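 Multiplexed cis-reporter readout in transfected HepG2 liver cells. Exposure lasted 24 hours. Activity in either direction was fitted against DMSO as negative control and baseline.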

[17] = biological target: Androgen receptor (Homo sapiens) (UniProt P10275); test: ATG_AR_TRANS: Attagene TRANS-FACTORIAL HepG2 Assay for human Androgen Receptor (AR) (AID 2282973; active = hit-call score of the fitted dose curve at least 0.9, where 1 is the maximum); settings: HepG2 Attagene TRANS-FACTORIAL AR reporter transcription
Chain of Androgen receptor (Homo sapiens) (P10275 whole entry, looked up, the tested form may be a part): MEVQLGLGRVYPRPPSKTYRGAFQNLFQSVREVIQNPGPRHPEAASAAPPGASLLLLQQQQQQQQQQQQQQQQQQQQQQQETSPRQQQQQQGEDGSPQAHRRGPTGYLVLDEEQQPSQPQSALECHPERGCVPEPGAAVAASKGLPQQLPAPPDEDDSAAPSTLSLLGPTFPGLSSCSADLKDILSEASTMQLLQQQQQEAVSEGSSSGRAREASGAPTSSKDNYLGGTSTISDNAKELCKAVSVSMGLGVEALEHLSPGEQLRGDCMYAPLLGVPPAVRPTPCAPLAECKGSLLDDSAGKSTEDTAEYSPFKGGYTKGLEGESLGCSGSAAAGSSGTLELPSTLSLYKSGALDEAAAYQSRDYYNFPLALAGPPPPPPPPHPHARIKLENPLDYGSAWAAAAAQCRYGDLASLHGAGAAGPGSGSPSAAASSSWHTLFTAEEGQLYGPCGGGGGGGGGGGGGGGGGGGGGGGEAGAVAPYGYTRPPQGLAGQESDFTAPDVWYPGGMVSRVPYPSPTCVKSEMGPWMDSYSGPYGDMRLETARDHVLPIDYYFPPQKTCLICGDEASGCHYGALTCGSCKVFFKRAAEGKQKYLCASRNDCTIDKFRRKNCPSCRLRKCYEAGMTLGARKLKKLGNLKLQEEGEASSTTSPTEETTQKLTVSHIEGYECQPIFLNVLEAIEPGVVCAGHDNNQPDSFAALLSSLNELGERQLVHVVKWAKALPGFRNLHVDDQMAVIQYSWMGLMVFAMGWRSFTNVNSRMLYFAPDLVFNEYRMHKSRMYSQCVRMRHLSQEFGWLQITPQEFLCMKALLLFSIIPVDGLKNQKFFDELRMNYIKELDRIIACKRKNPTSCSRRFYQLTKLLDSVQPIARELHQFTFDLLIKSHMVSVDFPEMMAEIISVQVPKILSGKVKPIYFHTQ
In short: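 Transfected HepG2, 24 h treatment, chimeric NR-Gal4 driving GAL4-UAS reporters. mRNA induction by RT-PCR/capillary electrophoresis fluorescence; DMSO as negative control and baseline.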

[18] = ATG_M_19_TRANS: Attagene TRANS-FACTORIAL HepG2 Assay for M19 Transcription Factor (Internal Marker) (AID 2282974; active = hit-call score of the fitted dose curve at least 0.9, where 1 is the maximum); settings: HepG2 Attagene TRANS-FACTORIAL M19 internal marker reporter
In short: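 Fluorescence of 6-FAM-labelled reporter cDNA fragments, separated by capillary electrophoresis, served as the readout. These derived from HepG2 cells carrying transfected GAL4-UAS reporter units after 24 h dosing, with DMSO as negative control.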

[19] = ATG_TAL_CIS: Attagene CIS-FACTORIAL HepG2 Assay for human TAL Basal Promoter (AID 2282966); settings: HepG2 Attagene cis-factorial TAL promoter reporter; actives raise or lower the signal;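 also: background control endpoint measuring basal TAL promoter reporter mRNA not a specific factor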
In short: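 Endogenous transcription-factor activity is sensed in HepG2 cells through transfected cis-promoter reporter constructs. After 24 h dosing, reporter transcripts are quantified by RT-PCR and capillary electrophoresis. Gain or loss of signal is fitted relative to DMSO.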

[20] = biological target: Nuclear receptor subfamily 1 group I member 3 (Homo sapiens) (UniProt Q14994); test: ATG_CAR_TRANS: Attagene TRANS-FACTORIAL HepG2 Assay for human Constitutive Androstane Receptor (CAR) (AID 2282969; active = hit-call score of the fitted dose curve at least 0.9, where 1 is the maximum;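 also: activators raise reporter mRNA above DMSO so AC50 marks induction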); settings: HepG2 Attagene TRANS-FACTORIAL CAR reporter
Chain of Nuclear receptor subfamily 1 group I member 3 (Homo sapiens) (Q14994 whole entry, looked up, the tested form may be a part): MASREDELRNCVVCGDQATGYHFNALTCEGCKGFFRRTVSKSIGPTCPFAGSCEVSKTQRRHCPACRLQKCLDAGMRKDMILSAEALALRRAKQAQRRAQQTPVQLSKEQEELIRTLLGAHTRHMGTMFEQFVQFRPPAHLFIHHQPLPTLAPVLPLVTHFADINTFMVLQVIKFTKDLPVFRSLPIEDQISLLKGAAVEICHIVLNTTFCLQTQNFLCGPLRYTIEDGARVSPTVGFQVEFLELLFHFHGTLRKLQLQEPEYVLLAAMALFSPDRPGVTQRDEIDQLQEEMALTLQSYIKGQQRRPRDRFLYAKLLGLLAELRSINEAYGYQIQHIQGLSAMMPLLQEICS
In short: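 Transiently transfected HepG2, multiplex TRANS reporters (CAR-Gal4 chimera driving GAL4-UAS reporter). 24 h dosing. Readout: reporter transcript by RT-PCR + capillary electrophoresis, fluorescence intensity; positive direction vs DMSO.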

Measured: AC50

OCC(F)(F)OC(F)(F)C(F)(F)OC(F)(F)C(F)(F)OC(F)(F)CO
active: [3] 13.9 µM | [11] 9.92 µM | [13] 18.6 µM | [14] 0.281 µM
not listed: [19] | [20]
inactive: all other assays above

c1ccc2c(c1)sc1ccccc12
active: [14] 63.7 µM
not listed: [6] | [17]
inactive: all other assays above

Nc1ccc(Sc2ccc(N)cc2)cc1
active: [1] 100 µM | [3] 41.2 µM | [4] 51.2 µM | [5] 36.6 µM | [13] 62.9 µM | [14] 7.99 µM
not listed: [17] | [19]
inactive: all other assays above

N#Cc1ccc(O)cc1
not listed: [6] | [15] | [17]
inactive: all other assays above

O=[N+]([O-])c1cc(Cl)ccc1Cl
active: [3] 56.2 µM
not listed: [6] | [15] | [17] | [18] | [20]
inactive: all other assays above

[N-]=[N+]=[N-]
not listed: [6] | [15] | [17] | [18]
inactive: all other assays above

c1cc2c3c(cccc3c1)CC2
not listed: [13] | [15] | [17]
inactive: all other assays above

Cc1c([N+](=O)[O-])cc2c(c1[N+](=O)[O-])C(C)(C)CC2(C)C
active: [3] 0.964 µM | [8] 7.71 µM
not listed: [17] | [18] | [19] | [20]
inactive: all other assays above
